From PubChem BioAssay AID1159580 (chemical genetic matrix, 2015)
Screen size: about 5,500 compounds; about 2,000 (36%) were called active. Roughly 18% stayed inconclusive and do not appear here. Rule as the data show it: active = normalized growth mostly below about 0.91 (no sharp cut-off); inconclusive = no clear call, values can overlap the other calls; inactive = mostly above about 0.92. The list shows a part of the results.

Assay: chemical genetic growth profiling, strain panel (AID 1159580);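 also: tested at 20 µM; growth read once vehicle control cultures reached saturation at 30 °C; 1 = growth at the plate median or of vehicle wells; lower values mean less growth of the strain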
Conditions: growth OD
[1] = S. cerevisiae deletion strains, locus YHR030C, strain SLT2, hits give low values

Measured: normalized growth

Cc1cc(C(F)(F)F)c(C#N)c(=O)[nH]1
inactive: S. cerevisiae deletion strains, locus YAL013W, strain DEP1, hits give low values 1.02 | S. cerevisiae deletion strains, locus YBR229C, strain ROT2, hits give low values 1 | S. cerevisiae deletion strains, locus YCL061C, strain MRC1, hits give low values 1 | S. cerevisiae deletion strains, locus YDL101C, strain DUN1, hits give low values 0.995 | S. cerevisiae deletion strains, locus YDL134C, strain PPH21, hits give low values 1.01 | S. cerevisiae deletion strains, locus YDR150W, strain NUM1, hits give low values 0.982 | S. cerevisiae deletion strains, locus YEL061C, strain CIN8, hits give low values 1 | S. cerevisiae deletion strains, locus YGR078C, strain PAC10, hits give low values 1 | [1] 1.01 | S. cerevisiae deletion strains, locus YHR087W, strain rtc3, hits give low values 1 | S. cerevisiae deletion strains, locus YJL187C, strain SWE1, hits give low values 1 | S. cerevisiae deletion strains, locus YJR043C, strain POL32, hits give low values 0.997 | S. cerevisiae deletion strains, locus YJR075W, strain HOC1, hits give low values 1.03 | S. cerevisiae deletion strains, locus YKL190W, strain CNB1, hits give low values 1.01 | S. cerevisiae deletion strains, locus YLR039C, strain RIC1, hits give low values 1.04 | S. cerevisiae deletion strains, locus YLR058C, strain SHM2 (second series), hits give low values 1 | S. cerevisiae deletion strains, locus YLR085C, strain ARP6, hits give low values 1.03 | S. cerevisiae deletion strains, locus YLR262C, strain YPT6, hits give low values 1.03 | S. cerevisiae deletion strains, locus YML094W, strain GIM5, hits give low values 0.997 | S. cerevisiae deletion strains, locus YMR219W, strain ESC1, hits give low values 1.01 | S. cerevisiae deletion strains, locus YMR263W, strain SAP30, hits give low values 0.963 | S. cerevisiae deletion strains, locus YNL128W, strain TEP1, hits give low values 1.02 | S. cerevisiae deletion strains, locus YNL153C, strain GIM3, hits give low values 1 | S. cerevisiae deletion strains, locus YNL298W, strain CLA4 (second series), hits give low values 1.02 | S. cerevisiae deletion strains, locus YNL322C, strain KRE1, hits give low values 1 | S. cerevisiae deletion strains, locus YNR030W, strain Alg12, hits give low values 1.02 | S. cerevisiae deletion strains, locus YOL006C, strain TOP1, hits give low values 1.06 | S. cerevisiae deletion strains, locus YPL055C, strain LGE1, hits give low values 1.02 | S. cerevisiae deletion strains, locus YPL241C, strain CIN2, hits give low values 0.941 | S. cerevisiae deletion strains, locus YPR135W, strain CTF4, hits give low values 1.06 | S. cerevisiae strains, strain wild type, hits give low values 1.02

O=C1CCc2ccc(OCCCCN3CCN(c4cccc(Cl)c4Cl)CC3)cc2N1
inactive: [1] 1.03 | S. cerevisiae deletion strains, locus YHR079C, strain IRE1, hits give low values 0.961 | S. cerevisiae deletion strains, locus YJL095W, strain BCK1, hits give low values 0.955 | S. cerevisiae deletion strains, locus YJR066W, strain TOR1, hits give low values 0.927 | S. cerevisiae deletion strains, locus YLR113W, strain HOG1, hits give low values 0.959 | S. cerevisiae deletion strains, locus YNL183C, strain NPR1, hits give low values 0.894 | S. cerevisiae deletion strains, locus YOR231W, strain MKK1, hits give low values 0.97 | S. cerevisiae deletion strains, locus YPL256C, strain CLN2, hits give low values 0.975
